D2 antagonist = antagonists of human D2 dopamine receptor; P14416; HEK293 TREx D2 cells, calcium flux, dopamine EC80; inhibition, % at 10 µM; 2% of 340,000 active; AID 485344; in the data active = inhibition above about 30%; inactive = below that, where a call was filed; note: 0% is about no effect
Target sequence (P14416 whole entry, looked up): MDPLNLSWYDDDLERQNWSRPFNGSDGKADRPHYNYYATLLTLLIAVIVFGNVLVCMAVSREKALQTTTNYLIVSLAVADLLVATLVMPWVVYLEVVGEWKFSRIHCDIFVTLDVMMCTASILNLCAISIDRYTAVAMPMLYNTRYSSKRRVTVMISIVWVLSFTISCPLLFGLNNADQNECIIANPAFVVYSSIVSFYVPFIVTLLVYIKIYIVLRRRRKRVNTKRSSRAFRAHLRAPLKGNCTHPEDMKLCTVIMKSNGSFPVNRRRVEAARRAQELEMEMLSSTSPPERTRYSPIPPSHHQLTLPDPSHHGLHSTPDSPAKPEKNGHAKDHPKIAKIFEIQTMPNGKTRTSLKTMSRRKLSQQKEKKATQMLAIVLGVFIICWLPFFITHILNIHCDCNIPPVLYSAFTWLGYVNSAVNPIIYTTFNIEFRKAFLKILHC
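Measurement of antagonist activity uses fluorescent calcium dye in inducible HEK293 T-REx D2 cells: 10 s baseline, compound addition with 180 s read, EC80 dopamine addition with a further 180 s read.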
D2 PAM-1 = positively modulates the human D2 dopamine receptor allosterically; HEK293 T-REx D2, calcium flux, EC20 dopamine potentiation; potentiation, % at 10 µM; 0.34% of 340,000 active;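 active = potentiation over 3 SD above the plate norm, cut at about 30% in these data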; note: 0% is about no effect
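Tetracycline-induced Hek293 Trex D2 cells, force-coupled to calcium, loaded with no-wash calcium dye. Compound added with 180 s kinetic read for agonism, then EC20 dopamine and a further 180 s read for potentiation.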
D2 ag-1 = activates the human D2 dopamine receptor | P14416 | HEK293 T-REx D2 cells, calcium flux agonist mode | activation, % at 2 µM | 0.53% of 340,000 active | AID 485358;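 active = activation over 3 SD above normal in the single-dose calcium agonist read, cut at about 30% in these data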; note: 0% is about no effect
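Agonism scored from kinetic calcium signal (1 read/sec, 180 s) following compound pin transfer, after a 10 s baseline. Cells: HEK293 Trex line expressing inducible D2 receptor coupled to calcium, dye-loaded after overnight culture at 30 C.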
Anesthetic bind = candidate novel general anesthetic via apoferritin binding; apoferritin/1-aminoanthracene competitive binding, fluorescence; Potency, µM (highest dose often 77.5 µM), for inactives: at the top dose activity change, negative = displacement, hits mostly inhibitors; 0.074% of 350,000 active; AID 485281; note: potency is the fitted concentration of half-maximal effect; % is set by controls: 0 for no effect and ±100 for the full control effect; nearly all actives have a fitted effect of over 20% in size
Target sequence (P02791 2-175 limits assumed): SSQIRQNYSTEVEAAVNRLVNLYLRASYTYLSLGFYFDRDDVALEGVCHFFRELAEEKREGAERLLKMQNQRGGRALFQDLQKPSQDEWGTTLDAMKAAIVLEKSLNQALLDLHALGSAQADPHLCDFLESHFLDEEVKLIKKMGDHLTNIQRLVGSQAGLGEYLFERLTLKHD
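Probe: 1-aminoanthracene (50% saturated, PBS). Protein: horse-spleen apoferritin, 10 uM. Incubation: 10 min, room temperature. Detection: 380 nm excitation, 535 nm emission. Analysis: normalized response, four-parameter Hill.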
D2 ag-2 = agonists of human D2 dopamine receptor (beta-arrestin) | P14416 | DiscoveRx PathHunter D2 beta-arrestin, luminescence, 90 min; 100% = 57 uM dopamine signal | activation, % (no concentration beside the values) | 0.084% of 360,000 active; in the data active = activation above about 40%; inconclusive = between about 15% and that limit
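DiscoveRx PathHunter D2 beta-arrestin cells (2,100/well) attached overnight, then compound-stimulated 90 min at 37 C in HBSS/10 mM HEPES/0.1% Tween-20 buffer; beta-galactosidase complementation read by luminescence after 1 h at ambient temperature. Dopamine 57 uM final (EC100) as control.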
D2 PAM-2 = human D2 receptor positive allosteric modulation; potentiation, % (no concentration beside the values); 0.23% of 360,000 active; AID 624464; DiscoveRx D2 beta-arrestin cells, luminescence, 90 min; 100% = 57 uM dopamine signal; in the data active = potentiation above about 50%; inconclusive = mostly about 30% to 49%
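PathHunter beta-arrestin assay in DiscoveRx D2 cells. Compounds were added with an EC20 of dopamine (50 nM final) for 90 min at 37 deg C. Luminescence was read 1 h after detection reagent, with 57 uM dopamine as the EC100 control.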
D3 ag = activates human D3 dopamine receptor beta-arrestin recruitment; DiscoveRx D3 beta-arrestin cells, luminescence, 90 min; Potency, µM (titrated, usually from 76.9 µM), for inactives: top-dose activation, most hits filed as activators; 4% of 2,300 active; shares compounds with D2 ag-1;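 note: potency is the fitted concentration of half-maximal effect; 100% = dopamine control response; nearly all actives have a fitted effect of over 70% in size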
D2 ag-3 = counter-screen for D3 agonists: human D2 dopamine receptor agonism; shares compounds with D2 ag-1; DiscoveRx PathHunter D2 beta-arrestin, luminescence, 90 min; response scale: percent relative to full dopamine signal; Potency, µM (top dose mostly 76.9 µM), for the others: at the highest dose activation, actives largely listed as activators; 5.9% of 2,300 active; AID 720507; note: potency is the fitted concentration of half-maximal effect; % of control where 0% means no effect; nearly all actives have a fitted effect of over 70% in size
* marks the source's active call; other numbers are inactive results; ! = a repeat was not active; [ ] = remark or other dose. Compounds with a hit are over-represented: about 2.5% of the library has one in this group of screens. Unless noted, calls come from the whole dose curve; as a rule, active = well fitted curve in the direction sought with a large enough effect; inconclusive = small, poorly fitted or top-dose-only effect, or another doubt; inactive = no such curve, though single readings can be large; an effect the other way counts as inactive or inconclusive.

Results for O=C(Cn1cnc2sc3c(c2c1=O)CCCC3)NCCC(=O)N1CCC2(CC1)OCCO2 ?
D2 antagonist: -6; D2 PAM-1: 23; D2 ag-1: 0; Anesthetic bind: -14%; D2 ag-2: -1; D2 PAM-2: 1

What do the screens show for `Nc1ccc(N2CCN(Cc3ccccc3Cl)CC2)c(Cl)c1`?
D2 antagonist: 28; D2 PAM-1: -27; D2 ag-1: 3; Anesthetic bind: -7%; D2 ag-2: -3; D2 PAM-2: -11

What do the screens show for `CCOP(=S)(OCC)Oc1cc(C)oc(=O)c1Cl`?
D2 antagonist: -35; D2 PAM-1: -1; D2 ag-1: 0; Anesthetic bind: 0%; D2 ag-2: -1; D2 PAM-2: 4

What do the screens show for `CCCN1CC[C@@H]2c3cc(O)ccc3CC[C@@H]21`?
D2 antagonist: 73*; D2 PAM-1: -11; D2 ag-1: 66*; Anesthetic bind: 3%; D2 ag-2: 7; D2 PAM-2: -5; D3 ag: inconclusive; D2 ag-3: inconclusive

What do the screens show for `CSc1ccc(C(=O)C2CCCN(CCCn3cccn3)C2)cc1` (centres undefined)?
D2 antagonist: 36*; D2 PAM-1: -15; D2 ag-1: 0; Anesthetic bind: -11%; D2 ag-2: -3; D2 PAM-2: -11

How did COc1ccc(CNCCc2c[nH]c3ccccc23)c(OC)c1C do in these assays?
D2 antagonist: 33*; D2 PAM-1: -15; D2 ag-1: 7; Anesthetic bind: 4%; D2 ag-2: -2; D2 PAM-2: -12; D3 ag: -6%; D2 ag-3: 5%

Results for Cc1[nH]c2ccccc2c1CN(C)C ?
Anesthetic bind: 4%

How did OC(CNCCc1c[nH]c2ccccc12)c1ccccc1 (centres undefined) do in these assays?
D2 antagonist: 54*; D2 PAM-1: -1; D2 ag-1: 12; Anesthetic bind: -5%; D2 ag-2: -4; D2 PAM-2: -14; D3 ag: -3%; D2 ag-3: 5%

How did Clc1ccccc1CN1CCN(c2cccc3[nH]ccc23)CC1 do in these assays?
Anesthetic bind: 0%; D2 ag-2: 5; D2 PAM-2: -6; D3 ag: -8%; D2 ag-3: 1%

How did Nc1cc(N2CCNCC2)ccc1[N+](=O)[O-] do in these assays?
Anesthetic bind: -11%; D2 ag-2: -1; D2 PAM-2: -22

Results for COc1cc(/C=C/C(=O)c2c(O)n(CCc3ccccc3)c(=O)[nH]c2=O)ccc1O ?
D2 antagonist: -3; D2 PAM-1: 6; D2 ag-1: 0; Anesthetic bind: 7%; D2 ag-2: -7; D2 PAM-2: -21

Results for COc1ccccc1C1CC2CCC(C1OC(C)=O)N2Cc1ccccc1 (centres undefined) ?
D2 antagonist: -4; D2 PAM-1: -18; D2 ag-1: 1; Anesthetic bind: -11%; D2 ag-2: -6; D2 PAM-2: -6

What do the screens show for `COc1c2c(cc3c1OCO3)CCN(C)C2`?
D2 antagonist: 75*; D2 PAM-1: -13; D2 ag-1: 68*; Anesthetic bind: -1%[29.3 µM]; D2 ag-2: -5; D2 PAM-2: 7; D3 ag: inconclusive; D2 ag-3: inconclusive

What do the screens show for `CN1CCN(c2ccc([N+](=O)[O-])c(NCC3CCCO3)c2)CC1` (centres undefined)?
D2 antagonist: 15; D2 PAM-1: -10; D2 ag-1: 0; Anesthetic bind: 3%; D2 ag-2: -6; D2 PAM-2: -40

How did CC(C)[C@@]1(NC(=O)[C@@H]2C[C@@H]3c4cccc5[nH]cc(c45)C[C@H]3N(C)C2)O[C@@]2(O)[C@@H]3CCCN3C(=O)[C@H](Cc3ccccc3)N2C1=O do in these assays?
D2 antagonist: 101*; D2 PAM-1: -32; D2 ag-1: 91*; Anesthetic bind: -17%; D2 ag-2: -8; D2 PAM-2: 0; D3 ag: 7%; D2 ag-3: inconclusive

Results for COc1nc2ccccc2c(=O)n1-c1ccc(Cl)cc1 ?
D2 antagonist: -5; D2 PAM-1: 23; D2 ag-1: 2; Anesthetic bind: -14%; D2 ag-2: -3; D2 PAM-2: 3

How did CCN(CC)CCCC(C)N=C(c1ccccc1)c1c(O)n(C)c(=O)n(C)c1=O (centres undefined) do in these assays?
D2 antagonist: 69*; D2 PAM-1: -17; D2 ag-1: 38*; Anesthetic bind: -5%; D2 ag-2: 9; D2 PAM-2: -13; D3 ag: 26%; D2 ag-3: 21%

How did COc1cc2c(cc1OC)[C@H]1C(=O)c3ccc4c(c3O[C@H]1CO2)C[C@@H](C(C)(C)O)O4 do in these assays?
D2 ag-2: -3; D2 PAM-2: -6

What do the screens show for `CCN(C(=O)CN1CC=C(c2ccccc2)CC1)c1c(N)n(Cc2ccccc2)c(=O)[nH]c1=O`?
D2 antagonist: -13; D2 PAM-1: -8; D2 ag-1: 11; Anesthetic bind: -6%; D2 ag-2: -2; D2 PAM-2: -9; D3 ag: -12%; D2 ag-3: 2%

How did CCC(=NCc1cc(OC)cc(OC)c1)c1c(O)n(C2CCCCC2)c(=O)[nH]c1=O do in these assays?
D2 antagonist: 12; D2 PAM-1: 9; D2 ag-1: 2; Anesthetic bind: -4%; D2 ag-2: 10; D2 PAM-2: 8

Results for CC(=O)NCCc1c[nH]c2ccccc12 ?
D2 antagonist: 9; D2 PAM-1: -3; D2 ag-1: 1; Anesthetic bind: -5%; D2 ag-2: -4; D2 PAM-2: -18

Compound activity deposited in PubChem BioAssay by National Center for Advancing Translational Sciences (NCATS).
